Compound activity: PubChem, Broad Institute
A selection follows.
aSyn UTR act = Activators working through SNCA 5'UTR binding (MLPCN); alpha-synuclein 5'UTR reporter, activators screen; activity score, % (tested at 7.5 µM), hits read low; 300,000 compounds, 7.1% hits; in the data active = activity score below about -60%
* marks the source's active call; other numbers are inactive results.

SMILES	aSyn UTR act
Cc1cc(OCc2cc(C(=O)N(C)C(C)c3ccccn3)no2)cc(C)c1Cl (stereo not given)	-93.0*
C/C(=N\Nc1ccc([N+](=O)[O-])cc1)c1ccc(O)cc1	-216.8*
COc1ccc2c(c1)CC/C(=C\C=C\c1ccccc1OC)C2=O	-133.8*
Cc1ccc(SC[C@H](CC(C)C)N2CCN(C)CCC2=O)cc1	-135.0*
Cc1nn(Cc2ccccc2)c(Cl)c1C(=O)NCCc1ccccc1	-135.4*
CCCN1CCC(=O)N([C@H](CSc2ccc(OC)cc2)c2ccccc2)CC1	-77.4*
CCOC(=O)c1cnc2c(ccc3ccccc32)c1NCCCN(C)C	-357.5*
O=C(NNC(=O)c1ccccc1O)c1ccco1	-81.6*
O=C(N/N=C/c1cc([N+](=O)[O-])ccc1O)c1cc(-c2ccccc2)nc2ccccc12	81.3
Clc1cccc(/C=N/N2CCN(Cc3ccccc3)CC2)c1	-91.3*
Cc1cc2ncn(C(=O)N3CCC(C)CC3)c2cc1C	-66.5*
COc1ccc(C(=O)CCc2ccccc2)cc1	-110.7*
O=C(Cn1ccsc1=NC(=O)C(F)(F)F)c1ccccc1	-122.8*
Cc1cc(N2CCCCC2)n2ncc(-c3ccc(Cl)cc3)c2n1	-181.3*
CC(C)C(=O)Nc1ccc(NC(=O)c2cccs2)cn1	-131.8*
O=C(Nc1ccccc1)c1ccc(CSc2ncccn2)cc1	-94.7*
COC(=O)/C(=C/c1ccc2c(c1)c1ccccc1n2C)NC(=O)c1ccccc1	-67.9*
[O-][n+]1ccccc1SC/C=C/c1ccccc1	-65.4*
CCOC(=O)c1cc(-c2ccccc2)sc1NC(=O)COC(=O)c1cccc(S(N)(=O)=O)c1	71.6
O=C(Nc1ccc2c(c1)OCCO2)NC1(C(F)(F)F)Oc2ccccc2O1	62.5
c1ccc(-c2noc(CC3CCCCC3)n2)nc1	-68.9*
COc1ccccc1-n1cnc2cc(NC(=O)c3ccco3)ccc21	-87.3*
O=C(NCCO)c1ccc2c3n(nc2c1)-c1ccc(Cl)cc1CO3	-158.5*
COc1ccc(/C(C)=N/N2C(=O)c3ccccc3NC2c2ccc(O)c(OC)c2)cc1 (stereo not given)	-65.7*
COc1ccc2[nH]c3nc(SC(C)C)nnc3c2c1	58.3
SMILES	aSyn UTR act
CCN(C(=O)CSc1cc(C)c2cccc(C)c2n1)C1CCS(=O)(=O)C1 (stereo not given)	-79.6*
CCOC(=O)N1CCN(C(=O)CCCOc2ccccc2)CC1	-114.7*
c1ccc2nc(-c3ccncc3)ccc2c1	-96.2*
c1ccc2oc(NC3=NCN(CC4CCCO4)CN3)nc2c1 (stereo not given)	-93.7*
CC(C)(C)SCCNC(=O)c1ccc(CN2CCc3ccccc3C2)cc1	-63.1*
Cn1cccc1/C=N/NC(=O)c1cc2ccccc2cc1O	-82.3*
COc1ccc(NC(=O)c2cccnn2)cc1	-96.8*
Cc1ccc(-c2cnn(-c3cccc([N+](=O)[O-])c3)c2N)cc1	-105.2*
O=C(NC(=S)Nc1ccc2c(c1)OCO2)c1ccccc1	-199.1*
N/C(=N\OC(=O)c1ccccc1F)c1cccc([N+](=O)[O-])c1	-182.9*
O=C(Nc1ccccc1)C1=C[C@@H](c2ccc3c(c2)OCO3)C[C@@H](OCCCCO)O1	-111.9*
COc1ccc2c(c1)CC/C(=C/c1ccccn1)C2=O	-81.1*
O=C(/C=C/Nc1ccccc1)c1ccc(Cl)cc1Cl	-122.1*
Cc1ccc(C(=O)NCCOc2ccc(Cl)cc2)cc1	-88.3*
COc1ccc(/C=N/NC(=O)c2ccoc2C)cc1OC	-72.5*
FC(F)(F)c1ccc(Nc2nnnc3ccccc23)cc1	-139.6*
Cn1cc(CCNCc2cn[nH]c2-c2ccc(-c3ccccc3)cc2)cn1	-98.0*
CC(C)COC(=S)Nc1ccccc1	-82.9*
COc1cc(OC)cc(C(=O)Nc2ccc(N3CCN(C(=O)c4cccs4)CC3)cc2)c1	-180.3*
Cc1cc2c3c(ccc(C)c3n1)N=CN2c1ccccc1	54.2
Nc1cnnc(N/N=C\c2ccccc2)c1Cl	-92.5*
CCCC(=O)N1CCN(c2nc3ccccc3s2)CC1	-103.9*
CSc1ccccc1-c1nnc(-c2ccc(Cl)cc2Cl)o1	-109.4*
COc1ccc(OCc2cccc(C(=O)NN)c2)cc1	67.4
CCc1ccc(S(=O)(=O)/N=C2\C=C(Nc3ccc(O)cc3)C(=O)c3ccccc32)cc1	101.4
SMILES	aSyn UTR act
COCC(=O)Nc1ccc(C(C)C)cc1	-69.0*
Cc1cc(C)nc(Nc2nc3ccccc3o2)n1	-70.0*
CCC1CCc2sc(C(=O)NCc3ccccn3)cc2C1 (stereo not given)	-92.3*
Clc1ccc(-c2nc(NCCN3CCOCC3)c3ccccc3n2)cc1	-89.5*
Cc1cc(C)c2c(c1)/C(=N\N=c1\sc3ccccc3n1C)C(=O)N2	-106.7*
Cc1cc(NC(=O)c2ccc(NC(=O)C(C)C)cc2)no1	-61.6*
COc1cccc(-c2noc(-c3cccnc3)n2)c1	-152.5*
CCOC(=O)C1=C(N)n2c(s/c(=C\c3cccnc3)c2=O)=C(C(=O)OC)C1c1cccnc1 (stereo not given)	-65.9*
O=C1c2ccccc2S(=O)(=O)N1CC1CC(c2ccccc2)=NO1 (stereo not given)	-143.7*
O=C(c1cccs1)N1CCN(c2nc3ccccc3s2)CC1	-65.7*
